Holding throughout (format): functional
Assay [1] has as its system Plasmodium falciparum. The assay can be described thus: GSK_TCMDC: Inhibition of Plasmodium falciparum 3D7 in whole red blood cells, using parasite LDH activity as an index of growth. Test compounds present at 2uM.
Assay [2] has as its system Plasmodium falciparum. Description: GSK_TCMDC: Inhibition of Plasmodium falciparum Dd2 in whole red blood cells, using parasite LDH activity as an index of growth. Test compounds present at 2uM.
The subject of the next assay is HepG2. Description: GSK_TCMDC: Percent inhibition of human HepG2 cell line. Test compounds present at 10uM.

What is called Inhibition is the share of the control response that was lost under treatment. For `Cn1ccc(C(=O)Nc2ccc3c(c2)CN(Cc2ccc(N4CCCC4)o2)CCC3)n1.O=CO`, the Inhibition with Plasmodium falciparum [1] amounted to 80%; in the assay on Plasmodium falciparum [2], 72%; with HepG2, 19%.
On the same counts, the results for `CCCCOC(=O)[C@H](CCC)NC(=O)c1ccc(NS(=O)(=O)c2ccc3nc(N)[nH]c(=O)c3c2)cc1` are 99%, 3% and 66%.
On to `COc1ccc2nccc([C@@H](O)CN3CCC(NCc4cc5cccc(O)c5[nH]4)CC3)c2c1.O=C(O)C(=O)O`, for which the Inhibition in the assay with Plasmodium falciparum [1] stood at 100%; in the assay with Plasmodium falciparum [2], 35%; with HepG2, 0%.
As for `COC(=O)c1cc(OC)c(OC)cc1NC(=O)NC12CC3CC(CC(C3)C1)C2`, the Inhibition in the assay with Plasmodium falciparum [1] was found to be 94%; with Plasmodium falciparum [2], 3%; with HepG2, 6%.
`COc1cccc(NC(=O)NC2CCN(c3ccnc(Nc4ccc(F)cc4)n3)C2)c1` (stereo not given): the results for the Inhibition with Plasmodium falciparum [1], with Plasmodium falciparum [2] and with HepG2 were 100%, 71% and 9%, respectively.
In the case of `COc1ccc(CNCc2cccc(-c3ccc(-c4nc5cccc(C)c5[nH]4)s3)c2)cc1.O=C(O)C(F)(F)F`, the Inhibition in the assay with Plasmodium falciparum [1] amounted to 100%; with Plasmodium falciparum [2] it was 65%; in the assay with HepG2 it was 24%.
Take `CN(C)CCCOc1ccc(-c2nc(-c3ccc4c(c3)CCC4=NO)c(-c3ccncc3)[nH]2)cc1.Cl`: the figures for the Inhibition in the assay with Plasmodium falciparum [1], with Plasmodium falciparum [2] and in the assay with HepG2 were 96%, 63% and 68%, respectively.
`CCN(CC)/C(=N/C(=N)Nc1ccc(Cl)cc1)NCCCCCCCCN/C(=N\C(=N)Nc1ccc(Cl)cc1)N(CC)CC`: the Inhibition stood at 99% with Plasmodium falciparum [1], 94% with Plasmodium falciparum [2] and 10% in the assay on HepG2.
Regarding `Cc1cc(C(=O)OCC(=O)Nc2c(C)n(C)n(-c3ccccc3)c2=O)c(C)n1-c1ccc(F)cc1`, the Inhibition in the assay on Plasmodium falciparum [1] was 100%; in the assay with Plasmodium falciparum [2], 99%; in the assay on HepG2 it was 0%.
Regarding `CCOC(=O)CNCC(=O)c1ccc(OCc2ccccc2)cc1.Cl`, the values for the Inhibition with Plasmodium falciparum [1], in the assay with Plasmodium falciparum [2] and with HepG2 were 95%, 43% and 4%, respectively.

The values are drawn from ChEMBL document CHEMBL1157539, “Thousands of chemical starting points for antimalarial lead identification” (Nature, 2010).
